Results: the supplement of paper PMC10849652
The full data set covers some 8,800 targets. This sample favours those with a hit. About 0.5% of all pairs of compound and target were hits.

Assays:
Experiment in all cases: log2 fold change, soluble protein after heating vs DMSO (PISA); higher = thermal stabilisation; K562 lysate, 10 uM; active = over 0.2 and 3.5 SD of the protein, either way, in both replicates (recomputed)
alvocidib = compound: CN1CC[C@H](c2c(O)cc(O)c3c(=O)cc(-c4ccccc4Cl)oc23)[C@H](O)C1 [alvocidib]
How it was run: (§1)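 Values give the log-two fold change in thermal stability against solvent controls, from duplicates. Crude K562 extract at 1 mg/mL protein, made by dounce homogenisation in PBS pH 7.4 with 1 mM MgCl2, was treated with 10 μM compound for 30 min. After 3 min heating across 48°C-58°C, aliquots were pooled, adjusted to 0.5% NP-40 at 4°C and centrifuged at 21,000xg for 90 min. The supernatant was measured by TMTpro 16plex LC-MS/MS with channel sums equalised.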

Tubastatin A = compound: CN1CCc2c(c3ccccc3n2Cc2ccc(C(=O)NO)cc2)C1 [Tubastatin A]
How it was run: as §1

[1] = compound: CNC(=O)C1=CC=CC=C1NC2=NC(=NC=C2Cl)NC3=C(C=C(C=C3)N4CCOCC4)OC
How it was run: as §1

defactinib = compound: CNC(=O)c1ccc(Nc2ncc(C(F)(F)F)c(NCc3nccnc3N(C)S(C)(=O)=O)n2)cc1 [defactinib]
How it was run: as §1

[2] = compound: CNc1nc(-c2ccc3c(N)n[nH]c3c2)cc(N2C[C@@H](C(=O)NC3CCCCC3)CC[C@H]2C)n1
How it was run: as §1

encorafenib = compound: COC(=O)N[C@@H](C)CNc1nccc(-c2cn(C(C)C)nc2-c2cc(Cl)cc(NS(C)(=O)=O)c2F)n1 [encorafenib]
How it was run: as §1

[3] = compound: COC(=O)[C@H](CCSC)NC(=O)C1=C(C=C(C=C1)NC[C@H](CS)N)C2=CC=CC=C2
How it was run: as §1

alisertib = compound: COc1cc(Nc2ncc3c(n2)-c2ccc(Cl)cc2C(c2c(F)cccc2OC)=NC3)ccc1C(=O)O [alisertib]
How it was run: as §1

[4] = compound: COc1cc2nc(-c3cc(F)ccc3O)nc(N[C@@H]3CNC[C@H]3C(C)(C)O)c2cc1OC
How it was run: as §1

gefitinib = compound: COc1cc2ncnc(Nc3ccc(F)c(Cl)c3)c2cc1OCCCN1CCOCC1 [gefitinib]
How it was run: as §1

lapatinib = compound: CS(=O)(=O)CCNCc1ccc(-c2ccc3ncnc(Nc4ccc(OCc5cccc(F)c5)c(Cl)c4)c3c2)o1 [lapatinib]
How it was run: as §1

pictilisib = compound: CS(=O)(=O)N1CCN(Cc2cc3nc(-c4cccc5[nH]ncc45)nc(N4CCOCC4)c3s2)CC1 [pictilisib]
How it was run: as §1

crizotinib = compound: C[C@@H](Oc1cc(-c2cnn(C3CCNCC3)c2)cnc1N)c1c(Cl)ccc(F)c1Cl [crizotinib]
How it was run: as §1

[5] = compound: C[C@H](C1=CC=C(C=C1)C(=O)NC2=C3C=CNC3=NC=C2)N
How it was run: as §1

duvelisib = compound: C[C@H](Nc1ncnc2nc[nH]c12)c1cc2cccc(Cl)c2c(=O)n1-c1ccccc1 [duvelisib]
How it was run: as §1

gandotinib = compound: Cc1cc(Nc2cc(CN3CCOCC3)c3nc(C)c(Cc4ccc(Cl)cc4F)n3n2)n[nH]1 [gandotinib]
How it was run: as §1

tozasertib = compound: Cc1cc(Nc2cc(N3CCN(C)CC3)nc(Sc3ccc(NC(=O)C4CC4)cc3)n2)n[nH]1 [tozasertib]
How it was run: as §1

doramapimod = compound: Cc1ccc(-n2nc(C(C)(C)C)cc2NC(=O)Nc2ccc(OCCN3CCOCC3)c3ccccc23)cc1 [doramapimod]
How it was run: as §1

bafetinib = compound: Cc1ccc(NC(=O)c2ccc(CN3CC[C@H](N(C)C)C3)c(C(F)(F)F)c2)cc1Nc1nccc(-c2cncnc2)n1 [bafetinib]
How it was run: as §1

[6] = compound: Cc1cccc(CC(=O)N2CCc3c2ccc(-c2cn(C)c4ncnc(N)c24)c3F)n1
How it was run: as §1

Measured: log2 fold change

CUX1 isoform 3 (UniProt P39880)
inactive: alvocidib -0.03 | Tubastatin A 0.003 | [1] 0.055 | defactinib -0.006 | [2] 0.005 | encorafenib 0 | [3] 0 | alisertib 0.067 | [4] -0.042 | gefitinib 0.014 | lapatinib -0.01 | pictilisib -0.045 | crizotinib 0.004 | [5] 0.076 | duvelisib 0.007 | gandotinib -0.116 | tozasertib 0.032 | doramapimod -0.025 | bafetinib -0.012 | [6] 0.007

DDX20 (UniProt Q9UHI6)
inactive: alvocidib 0.042 | Tubastatin A -0.213 | [1] -0.001 | defactinib -0.03 | [2] -0.026 | encorafenib 0.076 | [3] 0.01 | alisertib 0.016 | [4] -0.006 | gefitinib 0.025 | lapatinib -0.041 | pictilisib 0.024 | crizotinib -0.088 | [5] 0.029 | duvelisib 0.008 | gandotinib -0.137 | tozasertib -0.065 | doramapimod 0.015 | bafetinib -0.016 | [6] 0.054

CKAP5 (UniProt Q14008)
Sequence of UniProt Q14008 (Q14008 whole entry, looked up): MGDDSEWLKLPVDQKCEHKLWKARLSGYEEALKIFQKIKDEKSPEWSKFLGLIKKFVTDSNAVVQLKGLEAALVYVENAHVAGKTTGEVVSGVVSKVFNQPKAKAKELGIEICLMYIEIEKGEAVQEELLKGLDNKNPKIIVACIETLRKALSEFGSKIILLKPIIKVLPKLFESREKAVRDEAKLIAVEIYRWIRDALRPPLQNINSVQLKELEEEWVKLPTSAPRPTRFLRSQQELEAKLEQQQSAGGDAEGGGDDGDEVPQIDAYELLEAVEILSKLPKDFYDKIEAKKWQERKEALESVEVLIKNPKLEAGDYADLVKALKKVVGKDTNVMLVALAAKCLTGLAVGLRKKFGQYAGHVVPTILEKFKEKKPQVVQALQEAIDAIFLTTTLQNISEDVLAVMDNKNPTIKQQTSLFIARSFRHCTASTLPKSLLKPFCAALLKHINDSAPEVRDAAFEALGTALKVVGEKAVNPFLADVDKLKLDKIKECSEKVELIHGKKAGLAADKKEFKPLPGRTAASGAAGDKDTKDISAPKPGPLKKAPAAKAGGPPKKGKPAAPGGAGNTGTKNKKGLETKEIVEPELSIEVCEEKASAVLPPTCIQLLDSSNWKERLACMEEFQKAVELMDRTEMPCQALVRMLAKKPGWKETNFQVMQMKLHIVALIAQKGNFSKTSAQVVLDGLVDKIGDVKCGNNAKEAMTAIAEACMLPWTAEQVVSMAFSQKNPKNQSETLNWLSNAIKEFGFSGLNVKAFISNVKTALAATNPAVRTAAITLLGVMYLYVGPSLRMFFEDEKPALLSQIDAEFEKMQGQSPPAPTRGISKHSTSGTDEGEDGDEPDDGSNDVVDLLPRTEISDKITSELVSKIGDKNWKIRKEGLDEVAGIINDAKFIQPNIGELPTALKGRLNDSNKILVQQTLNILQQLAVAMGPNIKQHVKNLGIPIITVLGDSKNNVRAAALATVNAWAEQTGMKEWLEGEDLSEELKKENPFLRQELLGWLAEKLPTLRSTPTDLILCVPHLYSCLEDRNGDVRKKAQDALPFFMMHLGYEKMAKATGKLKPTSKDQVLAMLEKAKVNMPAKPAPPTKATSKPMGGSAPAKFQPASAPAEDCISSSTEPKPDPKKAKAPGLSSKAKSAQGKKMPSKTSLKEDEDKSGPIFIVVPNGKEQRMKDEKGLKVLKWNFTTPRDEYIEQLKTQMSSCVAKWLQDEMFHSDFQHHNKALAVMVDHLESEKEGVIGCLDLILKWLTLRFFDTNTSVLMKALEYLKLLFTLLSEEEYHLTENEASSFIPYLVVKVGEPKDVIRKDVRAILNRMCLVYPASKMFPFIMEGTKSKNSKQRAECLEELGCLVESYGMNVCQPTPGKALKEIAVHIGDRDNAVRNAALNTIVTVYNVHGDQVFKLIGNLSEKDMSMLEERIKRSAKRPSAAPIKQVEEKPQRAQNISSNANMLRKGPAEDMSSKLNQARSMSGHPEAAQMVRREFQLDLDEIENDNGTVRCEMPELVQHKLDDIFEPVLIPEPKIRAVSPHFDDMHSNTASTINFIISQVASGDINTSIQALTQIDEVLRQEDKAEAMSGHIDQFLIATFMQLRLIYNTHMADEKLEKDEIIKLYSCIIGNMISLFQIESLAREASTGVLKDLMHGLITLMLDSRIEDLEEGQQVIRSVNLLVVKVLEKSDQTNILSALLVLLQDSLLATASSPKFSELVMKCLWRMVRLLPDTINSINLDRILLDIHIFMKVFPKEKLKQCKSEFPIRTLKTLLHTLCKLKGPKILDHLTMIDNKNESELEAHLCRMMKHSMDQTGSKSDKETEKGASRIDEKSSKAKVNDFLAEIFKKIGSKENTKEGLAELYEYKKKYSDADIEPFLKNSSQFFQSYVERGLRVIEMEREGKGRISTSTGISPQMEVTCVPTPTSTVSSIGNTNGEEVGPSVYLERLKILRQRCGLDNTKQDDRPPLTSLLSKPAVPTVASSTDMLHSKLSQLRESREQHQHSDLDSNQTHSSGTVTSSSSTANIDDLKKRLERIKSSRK
inactive: alvocidib 0.008 | Tubastatin A -0.076 | [1] 0.019 | defactinib 0.008 | [2] 0.003 | encorafenib 0.013 | [3] 0.074 | alisertib 0.012 | [4] 0.007 | gefitinib -0.005 | lapatinib 0.001 | pictilisib 0.013 | crizotinib -0.017 | [5] 0.004 | duvelisib 0.001 | gandotinib -0.053 | tozasertib 0.01 | doramapimod 0.011 | bafetinib 0.005 | [6] 0.015

DICER1 (UniProt Q9UPY3)
inactive: alvocidib -0.032 | Tubastatin A -0.172 | [1] 0.112 | defactinib 0.046 | [2] -0.003 | encorafenib 0.037 | [3] 0.039 | alisertib 0.012 | [4] -0.022 | gefitinib -0.027 | lapatinib -0.02 | pictilisib -0.071 | crizotinib -0.075 | [5] -0.075 | duvelisib -0.05 | gandotinib 0.02 | tozasertib 0.035 | doramapimod 0.039 | bafetinib -0.11 | [6] 0.084

COQ9 (UniProt O75208)
Sequence of UniProt O75208 (O75208 whole entry, looked up): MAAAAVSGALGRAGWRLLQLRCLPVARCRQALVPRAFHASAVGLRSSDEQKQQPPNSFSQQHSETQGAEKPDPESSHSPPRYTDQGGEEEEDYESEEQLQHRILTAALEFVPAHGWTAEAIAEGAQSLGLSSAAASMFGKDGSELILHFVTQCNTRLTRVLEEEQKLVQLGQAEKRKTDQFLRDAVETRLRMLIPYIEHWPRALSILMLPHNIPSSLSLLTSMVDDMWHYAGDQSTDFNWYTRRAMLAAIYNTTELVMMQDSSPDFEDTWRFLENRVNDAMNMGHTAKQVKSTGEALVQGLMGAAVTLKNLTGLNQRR
inactive: alvocidib 0.002 | Tubastatin A -0.041 | [1] -0.035 | defactinib 0.023 | [2] 0.136 | encorafenib -0.021 | [3] 0.024 | alisertib 0.026 | [4] 0.025 | gefitinib -0.012 | lapatinib -0.033 | pictilisib -0.021 | crizotinib 0.014 | [5] 0.055 | duvelisib -0.052 | gandotinib -0.12 | tozasertib 0.02 | doramapimod -0.055 | bafetinib 0.032 | [6] 0.019

CTNNBL1 (UniProt Q8WYA6)
Sequence of UniProt Q8WYA6 (Q8WYA6 whole entry, looked up): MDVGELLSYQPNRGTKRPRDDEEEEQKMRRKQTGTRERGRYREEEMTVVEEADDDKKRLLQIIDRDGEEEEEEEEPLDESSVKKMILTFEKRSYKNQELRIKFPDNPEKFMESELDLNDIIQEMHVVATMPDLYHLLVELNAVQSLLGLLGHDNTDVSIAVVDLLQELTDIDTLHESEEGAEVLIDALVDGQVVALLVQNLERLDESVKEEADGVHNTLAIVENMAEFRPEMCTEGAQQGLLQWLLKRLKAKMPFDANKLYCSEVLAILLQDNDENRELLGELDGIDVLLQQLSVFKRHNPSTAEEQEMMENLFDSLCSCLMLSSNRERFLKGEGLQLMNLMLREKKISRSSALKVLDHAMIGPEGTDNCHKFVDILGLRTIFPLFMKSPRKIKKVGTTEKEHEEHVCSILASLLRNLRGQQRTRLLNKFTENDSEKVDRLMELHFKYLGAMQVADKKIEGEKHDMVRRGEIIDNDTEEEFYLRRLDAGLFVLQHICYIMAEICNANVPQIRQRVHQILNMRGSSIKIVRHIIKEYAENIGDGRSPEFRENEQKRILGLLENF
active: [2] 0.417
inactive: alvocidib 0.027 | Tubastatin A 0.148 | [1] -0.004 | defactinib -0.015 | encorafenib 0.023 | [3] 0.101 | alisertib -0.013 | [4] -0.027 | gefitinib 0.022 | lapatinib 0 | pictilisib -0.011 | crizotinib -0.032 | [5] 0.015 | duvelisib 0 | gandotinib -0.058 | tozasertib 0.033 | doramapimod 0.058 | bafetinib -0.103 | [6] 0.043

CMIP (UniProt Q8IY22)
inactive: alvocidib 0.002 | Tubastatin A -0.161 | [1] 0.001 | defactinib 0.061 | [2] -0.015 | encorafenib 0.078 | [3] 0.025 | alisertib -0.012 | [4] -0.016 | gefitinib 0.007 | lapatinib 0.002 | pictilisib -0.013 | crizotinib -0.001 | [5] 0.046 | duvelisib -0.035 | gandotinib -0.062 | tozasertib 0.017 | doramapimod -0.094 | bafetinib -0.064 | [6] 0.002

CRABP2 (UniProt P29373)
Sequence of UniProt P29373 (P29373 whole entry, looked up): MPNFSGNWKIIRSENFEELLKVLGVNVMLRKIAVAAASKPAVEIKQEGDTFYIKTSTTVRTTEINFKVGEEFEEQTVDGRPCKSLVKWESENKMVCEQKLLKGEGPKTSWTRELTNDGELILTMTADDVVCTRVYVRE
inactive: alvocidib -0.025 | Tubastatin A -0.116 | [1] -0.04 | defactinib -0.015 | [2] 0.006 | encorafenib -0.209 | [3] 0.082 | alisertib -0.109 | [4] -0.018 | gefitinib 0.01 | lapatinib -0.008 | pictilisib -0.026 | crizotinib -0.025 | [5] 0.041 | duvelisib -0.056 | gandotinib 0.091 | tozasertib 0.241 | doramapimod 0.078 | bafetinib 0.014 | [6] -0.138

CIB1 (UniProt Q99828)
Sequence of UniProt Q99828 (Q99828 whole entry, looked up): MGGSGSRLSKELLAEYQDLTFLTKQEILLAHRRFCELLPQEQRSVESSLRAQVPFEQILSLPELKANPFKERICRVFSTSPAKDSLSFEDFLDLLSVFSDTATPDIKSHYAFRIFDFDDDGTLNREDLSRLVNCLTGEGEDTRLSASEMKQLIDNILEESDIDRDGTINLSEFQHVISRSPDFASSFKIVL
inactive: alvocidib -0.003 | Tubastatin A -0.037 | [1] 0.01 | defactinib 0.038 | [2] 0.041 | encorafenib -0.001 | [3] -0.215 | alisertib -0.031 | [4] 0.072 | gefitinib -0.124 | lapatinib -0.073 | pictilisib 0.047 | crizotinib -0.046 | [5] 0.023 | duvelisib -0.006 | gandotinib -0.008 | tozasertib 0.06 | doramapimod 0.051 | bafetinib 0.115 | [6] 0.059

CIP2A (UniProt Q8TCG1)
active: Tubastatin A -0.294
inactive: alvocidib 0.009 | [1] -0.015 | defactinib 0.003 | [2] -0.074 | encorafenib 0.008 | [3] 0.053 | alisertib -0.004 | [4] -0.014 | gefitinib -0.018 | lapatinib -0.02 | pictilisib -0.045 | crizotinib -0.101 | [5] -0.049 | duvelisib 0.012 | gandotinib -0.218 | tozasertib 0 | doramapimod 0.005 | bafetinib -0.047 | [6] 0.103

CMPK2 (UniProt Q5EBM0)
Sequence of UniProt Q5EBM0 (Q5EBM0 whole entry, looked up): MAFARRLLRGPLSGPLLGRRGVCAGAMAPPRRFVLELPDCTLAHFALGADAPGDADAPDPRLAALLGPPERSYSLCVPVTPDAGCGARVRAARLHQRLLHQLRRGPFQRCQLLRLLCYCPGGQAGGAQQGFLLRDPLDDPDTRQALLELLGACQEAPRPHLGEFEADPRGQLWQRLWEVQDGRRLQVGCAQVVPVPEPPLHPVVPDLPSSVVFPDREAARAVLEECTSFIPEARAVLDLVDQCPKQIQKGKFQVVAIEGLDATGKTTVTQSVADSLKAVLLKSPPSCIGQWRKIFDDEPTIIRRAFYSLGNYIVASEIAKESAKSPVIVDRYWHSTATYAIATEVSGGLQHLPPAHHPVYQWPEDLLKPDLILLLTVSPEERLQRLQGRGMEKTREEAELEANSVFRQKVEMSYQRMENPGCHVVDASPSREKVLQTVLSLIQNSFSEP
inactive: alvocidib -0.046 | Tubastatin A 0.005 | [1] 0.018 | defactinib 0.027 | [2] -0.006 | encorafenib 0.01 | [3] 0.028 | alisertib -0.026 | [4] 0.018 | gefitinib -0.022 | lapatinib 0.065 | pictilisib 0 | crizotinib 0.007 | [5] -0.074 | duvelisib 0.043 | gandotinib 0.008 | tozasertib 0.018 | doramapimod -0.01 | bafetinib -0.061 | [6] 0.056

CUEDC2 (UniProt Q9H467)
Sequence of UniProt Q9H467 (Q9H467 whole entry, looked up): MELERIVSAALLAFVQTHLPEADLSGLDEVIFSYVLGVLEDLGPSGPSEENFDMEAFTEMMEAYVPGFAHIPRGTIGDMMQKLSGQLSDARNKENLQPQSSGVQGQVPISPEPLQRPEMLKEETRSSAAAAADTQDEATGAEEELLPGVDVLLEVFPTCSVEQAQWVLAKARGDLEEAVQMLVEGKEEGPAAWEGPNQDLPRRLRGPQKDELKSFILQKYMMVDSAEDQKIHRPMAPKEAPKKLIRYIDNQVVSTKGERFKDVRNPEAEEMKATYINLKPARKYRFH
active: [5] 0.528
inactive: alvocidib 0.054 | Tubastatin A 0.036 | [1] 0.03 | defactinib 0.055 | [2] 0.078 | encorafenib 0.006 | [3] -0.026 | alisertib -0.019 | [4] -0.009 | gefitinib 0.019 | lapatinib 0.018 | pictilisib -0.119 | crizotinib 0.001 | duvelisib -0.009 | gandotinib -0.026 | tozasertib -0.055 | doramapimod 0.022 | bafetinib -0.073 | [6] -0.082

CNOT2 (UniProt Q9NZN8)
inactive: alvocidib -0.003 | Tubastatin A -0.046 | [1] -0.002 | defactinib 0.001 | [2] -0.027 | encorafenib -0.002 | [3] 0.013 | alisertib -0.025 | [4] 0.008 | gefitinib 0.011 | lapatinib -0.027 | pictilisib -0.014 | crizotinib -0.023 | [5] 0.111 | duvelisib -0.008 | gandotinib -0.093 | tozasertib 0.001 | doramapimod -0.01 | bafetinib 0.024 | [6] -0.005

CIAO2A (UniProt Q9H5X1)
Sequence of UniProt Q9H5X1 (Q9H5X1 whole entry, looked up): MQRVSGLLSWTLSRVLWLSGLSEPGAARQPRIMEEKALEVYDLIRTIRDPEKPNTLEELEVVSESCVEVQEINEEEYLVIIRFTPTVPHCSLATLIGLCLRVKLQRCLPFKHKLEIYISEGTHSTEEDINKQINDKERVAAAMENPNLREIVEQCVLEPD
inactive: alvocidib 0.034 | Tubastatin A 0.04 | [1] 0 | defactinib -0.002 | [2] 0.109 | encorafenib 0.026 | [3] -0.052 | alisertib 0.089 | [4] 0.009 | gefitinib 0.088 | lapatinib 0.007 | pictilisib -0.058 | crizotinib -0.014 | [5] 0.181 | duvelisib -0.01 | gandotinib 0 | tozasertib 0.042 | doramapimod 0.11 | bafetinib -0.015
active: [6] -0.276

CNDP2 (UniProt Q96KP4)
Sequence of UniProt Q96KP4 (Q96KP4 whole entry, looked up): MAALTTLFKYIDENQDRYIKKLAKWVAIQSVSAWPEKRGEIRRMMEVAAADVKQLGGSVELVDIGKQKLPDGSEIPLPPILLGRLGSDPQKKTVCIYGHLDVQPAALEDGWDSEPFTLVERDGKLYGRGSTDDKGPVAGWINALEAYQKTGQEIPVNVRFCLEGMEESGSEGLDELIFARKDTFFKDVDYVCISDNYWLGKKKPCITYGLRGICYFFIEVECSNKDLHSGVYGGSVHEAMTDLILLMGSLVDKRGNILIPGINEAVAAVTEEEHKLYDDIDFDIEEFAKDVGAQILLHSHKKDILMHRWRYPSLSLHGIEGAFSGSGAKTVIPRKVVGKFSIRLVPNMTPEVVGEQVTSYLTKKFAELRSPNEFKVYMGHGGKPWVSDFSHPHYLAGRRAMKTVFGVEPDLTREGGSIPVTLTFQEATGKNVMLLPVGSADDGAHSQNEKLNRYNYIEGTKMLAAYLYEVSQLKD
active: [5] -0.255 | gandotinib 0.244
inactive: alvocidib -0.11 | Tubastatin A 0.039 | [1] 0.003 | defactinib 0.005 | [2] 0.1 | encorafenib -0.02 | [3] 0.002 | alisertib -0.031 | [4] 0.047 | gefitinib 0.013 | lapatinib -0.021 | pictilisib -0.017 | crizotinib -0.008 | duvelisib 0.037 | tozasertib -0.062 | doramapimod 0.001 | bafetinib -0.002 | [6] 0.212

DNAJC3 (UniProt Q13217)
inactive: alvocidib 0.004 | Tubastatin A 0.073 | [1] 0.005 | defactinib 0.021 | [2] -0.029 | encorafenib 0.044 | [3] 0.011 | alisertib 0 | [4] 0.005 | gefitinib 0.026 | lapatinib 0.01 | pictilisib -0.015 | crizotinib 0.047 | [5] 0.001 | duvelisib 0.046 | gandotinib 0.012 | tozasertib 0.014 | doramapimod -0.064 | bafetinib -0.002 | [6] -0.014
